TDP1 cell CPT: growth inhibition of DT40 Tdp1-/-;hTDP1 cells with camptothecin (screen for TDP1 inhibitors); chicken DT40 Tdp1-/-;hTDP1 cells + 20 nM CPT, ATP luminescence, 48 h; Potency, µM (titrated, usually from 46.2 µM), for the others: at the top dose activity change, negative = growth inhibition, most hits filed as inhibitors; 420,000 tested, 12% active; further: potency means the concentration at half of the fitted maximal effect; nearly all actives have a fitted effect of over 55% in size
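Chicken DT40 Tdp1-/- cells stably complemented with human TDP1 were seeded at 400 cells/well in medium containing 20 nM camptothecin, exposed to pin-transferred compounds, and grown at 37 °C for at least 48 hr. Viability was read as ATP luminescence.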
IL1B secr inh: inhibitors of inflammasome signaling (IL-1 beta secretion); THP-1 LPS/ATP IL-1B secretion, AlphaLISA, 16 h; active compounds read low; activity change, % at 57.5 µM; 360,000 tested, 4.7% active; AID 743279; in the data active means activity change below about -50%; inconclusive means mostly about -30% to -49%
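Secreted IL-1B measured by AlphaLISA bead assay after 16 h compound exposure of THP-1 cells; compounds (final up to 57.5 uM) added 1 h before LPS (250 ng/mL) and ATP (1.25 mM) stimulation; lower signal means less secretion.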
uPA surface inh: inhibitors of cell surface uPA generation; cell surface uPA generation assay, qHTS; AID 540303; Potency, µM (highest dose often 38.3 µM), without a hit: top-dose activity change, negative = inhibition, most hits filed as inhibitors; 330,000 tested, 0.31% active; active means well fitted inhibition curve with a large enough effect; inconclusive means small, poorly fitted or top-dose-only effect; inactive means no such curve, though single readings can be large or run the other way; tested in mouse RAW 264.7 cells; further: potency means the concentration at half of the fitted maximal effect; nearly all actives have a fitted effect of over 55% in size
HT1080 IDH1KD tx: toxicity to HT-1080 IDH1 knockdown cells (counter line) | 360,000 tested, 2% active | Potency, µM (highest dose often 46.1 µM), inactives show at the top dose activity, negative = toxicity, actives largely listed as cytotoxic | AID 686971 | HT-1080 IDH1 knockdown viability, ATP luminescence, 48 h;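 further: potency means the concentration at half of the fitted maximal effect; 0% = DMSO wells and -100% = cell-free medium wells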
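Viability of IDH1-knockdown HT-1080 fibrosarcoma cells was assessed by CellTiter-Glo after 48 h at 37 °C with titrated compound; concentration-effect curves were classified by fit quality and response size.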
TDP1 cell noCPT: qHTS for Inhibitors of human tyrosyl-DNA phosphodiesterase 1 (TDP1): qHTS in cells in absence of CPT; Potency, µM (highest dose often 46.2 µM), inactives show top-dose activity change, negative = growth inhibition, most hits filed as inhibitors; AID 686978, 2013; 420,000 tested, 15% active; DT40 Tdp1-/- hTDP1 cells, no CPT, ATP luminescence, 48 h; further: potency means the concentration at half of the fitted maximal effect; nearly all actives have a fitted effect of over 55% in size
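Chicken DT40 Tdp1-/- cells stably complemented with human TDP1 were seeded at 400 cells/well with DMSO in place of 20 nM camptothecin. After compound pinning, cells grew at least 48 hr at 37 °C; viability read by CellTiter-Glo luminescence.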
HT1080NT lethal: kills 2HG-producing HT-1080-NT fibrosarcoma cells | HT-1080-NT fibrosarcoma viability, CellTiter-Glo ATP luminescence, 48 h | Potency, µM (top dose mostly 46.1 µM), without a hit: at the top dose activity, negative = less viability, actives largely listed as cytotoxic | 360,000 tested, 1.6% active | AID 686970;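 further: NT is the 2HG producing partner of a matched IDH1 knockdown line; potency means the concentration at half of the fitted maximal effect; 0% = DMSO-treated cells and -100% = media-only wells without cells; nearly all actives have a fitted effect of over 55% in size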
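Compounds were tested in concentration-response format on HT-1080-NT cells for 48 hours at 37 degrees C. Cell viability came from CellTiter-Glo luminescence; curves were classified by r2, response magnitude and activity.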
An asterisk follows results filed as active; u = inconclusive; x = no result shown. Only some compounds are listed: those with a hit (about 19% of all), similar ones and a draw of the others. Unless noted, the call rests on the fitted dose curve; in most records, active means well fitted curve in the direction sought with a large enough effect; inconclusive means small, poorly fitted or top-dose-only effect, or another doubt; inactive means no such curve, though single readings can be large; an effect the other way counts as inactive or inconclusive. Unless noted, on the % scale 0 is the no-effect control and ±100 the full control effect.

SMILES	TDP1 cell CPT	IL1B secr inh	uPA surface inh	HT1080 IDH1KD tx	TDP1 cell noCPT	HT1080NT lethal
O=C(Nc1ccc(S(=O)(=O)NC2=NCCCCC2)cc1)C1COc2ccccc2O1 (configuration not stated)	-9%	13	6%	9%	-16%	22%
Cc1ccc(-c2nc(CS(=O)(=O)CC(=O)N3CCN(c4ccccc4)CC3)c(C)o2)cc1	u	x	x	x	23µM*	x
O=C(Nc1ccc(S(=O)(=O)N2CCCCC2)cc1)c1ccccc1Cl	u	u	6%	-10%	26µM*	-27%
COc1cccc(C(=O)N2CCC[C@@H]2C(=O)N2CCC[C@@H]2C(=O)NCc2ccccc2Cl)c1	-2%	15	x	6%	-12%	21%
O=C(Nc1ccccc1)OCCc1ccccn1	-1%	-21	5%	17%	-4%	17%
CCN(CC)S(=O)(=O)c1ccc(NC(=O)c2cc(-c3cccs3)nc3ccccc23)cc1	u	-7	-9%	u	u	u
COc1ccc(CCn2c(C)nc3ccccc3c2=O)cc1OC	u	-2	22%	8%	21µM*	18%
O=C(Nc1nnc(C2=COCCO2)o1)c1ccc(Cl)cc1	16µM*	-4	-5%	-30%	u	-1%
O=S(=O)(Nc1ccc(C(O)(C(F)(F)F)C(F)(F)F)cc1)c1cccc2ccccc12	16µM*	0	x	u	21µM*	u
C/C(=N/O)c1ccccn1	8%	19	4%	3%	0%	3%
CCOCCn1c(-c2ccc(OC)cc2)nc2ccccc21	u	-19	-13%	-6%	u	-7%
O=C(NC(=S)Nc1ccccc1O)c1cncc(Br)c1	u	18	-19%	u	23µM*	u
N#CC1=C(N)Oc2n[nH]c(-c3cccnc3)c2C1c1ccc([N+](=O)[O-])o1 (configuration not stated)	3.7µM*	-97*	-7%	u	2.9µM*	u
COc1ccc(NC(=O)CCCN2C(=O)C(c3ccccc3)Oc3cccnc32)c(OC)c1 (configuration not stated)	18µM*	-12	6%	-2%	23µM*	-4%
Cc1cc(C)n(-c2ccc(C(=O)Nc3cccc(S(=O)(=O)N(C)C)c3)cc2)n1	1.8µM*	0	-9%	-20%	1.6µM*	1%
COc1cccc(C(=O)C2CN(c3ccccc3)CC2c2ccc(Cl)cc2)c1 (configuration not stated)	u	u	x	u	-18%	-11%
O=C(NCc1ccccc1)C1c2ccccc2OCC(=O)N1Cc1cccnc1 (configuration not stated)	-3%	1	x	2%	-5%	-5%
O=C(NCc1cccc2ccccc12)c1cccs1	u	24	-2%	-10%	u	1%
O=C(CN1CCN(C(=O)C2CCN(C(=O)/C=C/c3ccccc3)CC2)CC1)Nc1ccccc1Cl	u	13	-2%	1%	18µM*	-5%
CCNC(=S)N1CCN(c2nc(CC)nc3sc4c(c23)CCCC4)CC1	u	-57*	-11%	-11%	u	-8%
CCOCCCNC(=O)Cn1ncc2c([nH]c3ccccc32)c1=O	-2%	x	x	x	-4%	x
COc1ccccc1-c1cc2nc(C)c(CCC(=O)NC(C)CCc3ccco3)c(C)n2n1 (configuration not stated)	23µM*	-21	0%	-12%	21µM*	2%
CNC(=O)C1CCC(Cn2c(=O)c3sccc3n(CC(=O)NCc3cccc(OC)c3)c2=O)CC1 (configuration not stated)	-6%	x	x	x	-12%	x
OC(c1ccc(F)c(F)c1)c1nc(-c2ccncc2)cs1 (configuration not stated)	8.2µM*	5	x	u	8.2µM*	0%
COc1ccc(CCNC(=O)c2nc(SCc3ccc(F)cc3)ncc2Cl)cc1OC	21µM*	x	x	x	u	x
SMILES	TDP1 cell CPT	IL1B secr inh	uPA surface inh	HT1080 IDH1KD tx	TDP1 cell noCPT	HT1080NT lethal
Cc1ccc(-c2nc3ccccn3c2Nc2ccc3c(c2)OCCO3)s1	-15%	x	x	x	-5%	x
CC(C)CC(NC(=O)c1ccc(Cl)cc1)C(=O)OCC(=O)c1ccc2c(c1)NC(=O)CO2 (configuration not stated)	12µM*	-86*	-9%	8.2µM*	12µM*	10µM*
CCc1c(C2(O)CCCCC2)[nH]c2c(C(=O)OC)cc(Cl)cc12	u	29	5%	u	u	u
Cc1nc(SCC(=O)Nc2nccs2)c(C#N)c(C)c1C	-22%	11	1µM*	u	u	-19%
C=CCN1C(=O)CSC1=Nc1ccc(O)cc1	u	22	x	u	16µM*	-18%
O=S(=O)(c1ccc(-c2cc(C(F)(F)F)on2)s1)N1CCN(c2cccc(Cl)c2)CC1	-4%	x	x	x	-4%	x
CCOC(=O)c1c(C)[nH]c(CCC(=O)NCc2ccc(OC)c(OC)c2)c1C	-9%	x	x	x	-10%	x
COc1ccccc1N(C)S(=O)(=O)c1ccc(C(=O)NCC(c2ccco2)N2CCCCC2)cc1 (configuration not stated)	u	10	-23%	-17%	u	-30%
Oc1c(Br)cc(Br)cc1/C=N/c1nc2c(s1)CCCC2	u	28	-5%	u	16µM*	u
COc1cc(C2c3c(oc4ccccc4c3=O)C(=O)N2c2nnc(C(C)C)s2)cc(OC)c1OC (configuration not stated)	-4%	x	x	x	-23%	x
COc1ccc(C2=NOC(COc3ccc4c(C)cc(=O)oc4c3)C2)c(OC)c1 (configuration not stated)	4.1µM*	0	-8%	5.8µM*	5.2µM*	u
CC1(C)CC(NC(=O)c2ccccn2)CC(C)(C)N1O	-7%	-8	17%	1%	-2%	5%
Cc1c(C)n(C(=O)CN2CCN(c3ccccn3)CC2)c2ccccc12	u	20	-7%	-8%	12µM*	-4%
CN1CCN(c2ccc([N+](=O)[O-])cc2NC(=O)c2ccco2)CC1	-25%	-11	-1%	0%	-19%	-1%
COc1ccc(-n2c(CN3CCOCC3)nc3ccc([N+](=O)[O-])cc3c2=O)c(OC)c1	-13%	43	4%	-5%	-7%	0%
Nc1nnnn1/N=C\c1ccc(Cl)c([N+](=O)[O-])c1	u	-61*	-1%	-3%	u	-2%
Cc1ccc(Nc2nc(N)c3ccccc3n2)cc1C	15µM*	-97*	7.1µM*	u	23µM*	-27%
COc1ccc(OC)c(NC(=O)C2(C)CCN2C(=O)C2(c3ccc(Cl)cc3)CCC2)c1 (configuration not stated)	u	30	x	u	u	-14%
